Consider 33 compounds from PubChem BioAssay (NCI).

Molecules are shown by their SMILES. Several values for one entry are separate records, joined by “and”; a condition that tells them apart may be missing. Equal values may be shown once. This is part of a sample that, as a whole, favours compounds with a hit. Of some 83,000 tested, about 20% had one in any assay.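 In brief: 96-well plates, 48 h treatment, single concentration, percent growth endpoint.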 A number with no mark means an inactive call. Activity calls are given as the source filed them. Rule for the calls: active = growth percent below 10; inactive = the rest.

This experiment has as its system SK-MEL-2 melanoma. As to the kind of experiment: NCI-60 one-dose screen, 48 h (100 = growth as untreated, 0 = no growth, -100 = all killed). The note with it: 10 µM unless noted.
As to `NNc1nnc2nc(Nc3ccccc3)nc(Nc3ccc(S(N)(=O)=O)cc3)n12`, the growth was 111%.
Take `Brc1ccc2[nH]cc(-c3nn4cc(-c5nccs5)nc4s3)c2c1`: the growth was 81.4%.
Then `Nn1c(=O)n(-c2cccc(C(F)(F)F)c2)c(=O)c2cc(-c3ccc(F)cc3F)ccc21`, with -21.5% (active).
Then `CN(C)CCNc1ccc2ncc(C#Cc3cncc(C(=O)Nc4ccc(CN5CCN(C)CC5)c(C(F)(F)F)c4)c3)n2n1`, with 0.656% (active); and `O=S(=O)(Oc1ccc(-c2cn3ccoc3n2)cc1)C1CCCCC1`, with 99.4%.
`O=C(N/N=C\c1ccc([N+](=O)[O-])cc1)c1ccc2nc(-c3ccc(Br)cc3)[nH]c2c1`: the growth was 51.9%.
Then `Cc1ccsc1[C@H]1c2[nH]c3ccccc3c2C[C@H]2C(=O)N(CCCCCCC(=O)NO)CC(=O)N12`, with 92%; and `Cc1ccc(N2CCN(C3=C(Cl)C(=O)c4ncccc4C3=O)CC2)cc1`, with 94.4%.
As to `N#Cc1cccc(-c2cc(-c3ccc4c(c3)OCCO4)[nH]n2)c1`, the growth is 47.3%.
`COc1cc2cc(Oc3ccc(NC(=O)c4cc(C(F)(F)F)cc(C(F)(F)F)c4)cc3)c(C)nc2cc1OCCN1CCOCC1`: the growth is 101%.
`N#C/C(=N\Nc1ccc(F)cc1)C(=O)Nc1cc(-c2ccccc2)nn1-c1ccccc1`: the growth was 4.66% (active).
In the case of `CN(C)CCCOc1ccc(C(=C(c2ccccc2)C2CCCC2)c2ccc(OCCCN(C)C)cc2)cc1`, the growth is -94.3% (active).
Then `NC(=O)c1ncn2c(=O)n(CCF)nnc12`, with -6.14% (active); and `CN1CCN(c2ccc(Nc3nc(NCCNS(=O)(=O)c4ccc(Cl)cc4)c4sccc4n3)cc2)CC1`, with 110%.
As for `COc1cc(-c2nc(-c3ccccc3)[nH]c2-c2ccnc(NCCCNS(=O)(=O)c3ccc(C(F)(F)F)cc3)n2)ccc1Cl`, the growth is 74.8% and 43.8%.
The figure for `CC1(C)CC[C@]23CC[C@]4(C)[C@H](CC[C@@H]5[C@@]6(C)CC[C@H](N)C(C)(C)[C@@H]6CC[C@]54C)[C@H]2[C@H]1OC3` is 108%.
In the case of `Clc1ccc2[nH]cc(-c3nn4cc(-c5cccnc5)nc4s3)c2c1`, the growth is 101%.
The figure for `NS(=O)(=O)c1ccc(Nc2nc(N/N=C/c3ccc4c(c3)OCO4)nc(Nc3ccccc3)n2)cc1` is 55.8%.
In the case of `Brc1cc(-c2cc(-c3ccc4c(c3)OCCO4)[nH]n2)cs1`, the growth is 62.7%.
`CC1=C(C)C(=O)C(Nc2ccc(C)c(C)c2)=C(Br)C1=O`: the growth was 112%.
Regarding `COC(=O)N1CCN(CCNCc2ccc(NC(=O)c3ccc(C)c(C#Cc4cnc5cccnn45)c3)cc2C(F)(F)F)CC1`, the growth was 4.46% (active).
In the case of `O=C(CCCCCCN1CC(=O)N2[C@@H](c3cccs3)c3[nH]c4ccccc4c3C[C@H]2C1=O)NO`, the growth is 77.8%.
In the case of `C=C(C)[C@@H]1CC[C@]2(C(=O)N3CCN(C)CC3)CC[C@]3(C)[C@H](CC[C@@H]4[C@@]5(C)CC[C@H](OP(=O)(OCC)OCC)C(C)(C)[C@@H]5CC[C@]43C)[C@@H]12`, the growth is 106%.
On to `CC(=O)N(O)CCCCCNC(=O)CCC(=O)N(O)CCCCCNC(=O)CCC(=O)N(O)CCCCCN(CCCCCCCCCC[P+](c1ccccc1)(c1ccccc1)c1ccccc1)CCCCCCCCCC[P+](c1ccccc1)(c1ccccc1)c1ccccc1`, for which the growth is -46.7% (active).
As for `Cc1[nH]c(C(=O)Nc2ccccc2OCc2cccc(C(=O)NCCN)c2)cc1Cl`, the growth is 92.8%.
Then `CCOC(=O)Nc1ccc2c(ccn2C(=O)c2cccc(F)c2)c1`, with 32%.
On to `O=C(Nc1ccc(N=Cc2c(O)[nH]c3ccccc23)cc1)Nc1ccc(S(=O)(=O)Nc2ncccn2)cc1`, for which the growth is 111%.
Then `Fc1cccc(Cl)c1/C=N/Nc1nc(N/N=C/c2c(F)cccc2Cl)nc(N2CCCCC2)n1`, with -25.8% (active); and `CCc1nnc(NC(=O)c2cc(-c3ccc(Cl)cc3Cl)oc2C)s1`, with 108%; and `C/C(=N\NC(=O)Nc1ccccc1)c1nnn(-c2ccc([N+](=O)[O-])cc2)c1C`, with 104%.
Then `C#C[C@]1(O)CC[C@H]2[C@@H]3CC=C4c5sc(Nc6cc(Cl)ccc6OC)nc5CC[C@]4(C)[C@H]3CC[C@@]21C`, with 1.15% (active); and `O=C(O)CC1CCN(c2ccc3nnc(Cl)n3n2)CC1`, with 106%; and `Cc1cc2nc(C(Cl)Cl)nc(-c3ccc(S(=O)(=O)N(C)C)cc3)n2n1`, with 93%.
